Experimental data from the supplement of paper PMC9694430.

Key:
Experiment in all cases: thermal shift delta Tm vs DMSO control; higher = stronger stabilization (binding)
Settings in all cases: 12.5 µM; protein concentration 2 µM
LOC_OS02G45750-cb003 = system: LOC_OS02G45750-cb003
How it was run: (§1)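 Thermal shift values come from differential scanning fluorimetry on purified rice kinase domains made in E. coli, with melting temperatures obtained from Boltzmann fits. Samples of 19.5 μl held 2 μM kinase, 100 mM potassium phosphate pH 7.5, 150 mM NaCl, 10% glycerol, 5 × SYPRO Orange and compound in DMSO, and were heated from 25°C to 95°C at 0.05°C/s. Each shift is a triplicate mean relative to the DMSO-only protein sample.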

LOC_OS02G54510-cb004 = system: LOC_OS02G54510-cb004
How it was run: as §1

LOC_OS03G04050-cb001 = system: LOC_OS03G04050-cb001
How it was run: as §1

LOC_OS03G12390-cb001 = system: LOC_OS03G12390-cb001
How it was run: as §1

LOC_OS03G27990-cb004 = system: LOC_OS03G27990-cb004
How it was run: as §1

LOC_OS03G50450-cb001 = system: LOC_OS03G50450-cb001
How it was run: as §1

LOC_OS03G50810-cb003 = system: LOC_OS03G50810-cb003
How it was run: as §1

LOC_OS04G35114-cb001 = system: LOC_OS04G35114-cb001
How it was run: as §1

LOC_OS04G38480-cb003 = system: T1, LOC_OS04G38480-cb003
T1 sequence (whole entry): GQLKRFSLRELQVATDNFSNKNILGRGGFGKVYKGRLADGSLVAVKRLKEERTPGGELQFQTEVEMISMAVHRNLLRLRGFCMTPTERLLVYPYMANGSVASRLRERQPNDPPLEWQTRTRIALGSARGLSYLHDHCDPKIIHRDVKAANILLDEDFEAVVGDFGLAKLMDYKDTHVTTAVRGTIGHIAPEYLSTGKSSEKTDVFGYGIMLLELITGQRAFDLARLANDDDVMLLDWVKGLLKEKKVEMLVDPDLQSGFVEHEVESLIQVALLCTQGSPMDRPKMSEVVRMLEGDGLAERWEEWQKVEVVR
How it was run: as §1

LOC_OS04G41100-cb001 = system: T2, LOC_OS04G41100-cb001
T2 sequence (whole entry): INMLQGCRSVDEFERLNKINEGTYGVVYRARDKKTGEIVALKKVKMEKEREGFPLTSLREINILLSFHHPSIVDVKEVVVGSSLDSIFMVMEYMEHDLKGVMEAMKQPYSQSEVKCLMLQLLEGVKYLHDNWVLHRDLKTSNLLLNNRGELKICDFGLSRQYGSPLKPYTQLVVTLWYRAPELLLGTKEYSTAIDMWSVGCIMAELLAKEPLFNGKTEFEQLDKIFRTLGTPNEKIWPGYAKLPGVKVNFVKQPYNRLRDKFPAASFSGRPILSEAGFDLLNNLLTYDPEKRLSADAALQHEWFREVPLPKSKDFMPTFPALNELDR
How it was run: as §1

LOC_OS04G57630-cb004 = system: LOC_OS04G57630-cb004
How it was run: as §1

LOC_OS05G07850-cb002 = system: LOC_OS05G07850-cb002
How it was run: as §1

LOC_OS05G16824-cb004 = system: LOC_OS05G16824-cb004
How it was run: as §1

LOC_OS05G28520-cb001 = system: LOC_OS05G28520-cb001
How it was run: as §1

LOC_OS05G30820-cb001 = system: LOC_OS05G30820-cb001
How it was run: as §1

LOC_OS05G43570-cb004 = system: LOC_OS05G43570-cb004
How it was run: as §1

LOC_OS06G16330-cb003 = system: LOC_OS06G16330-cb003
How it was run: as §1

LOC_OS06G22820-cb001 = system: T3, LOC_OS06G22820-cb001
T3 sequence (whole entry): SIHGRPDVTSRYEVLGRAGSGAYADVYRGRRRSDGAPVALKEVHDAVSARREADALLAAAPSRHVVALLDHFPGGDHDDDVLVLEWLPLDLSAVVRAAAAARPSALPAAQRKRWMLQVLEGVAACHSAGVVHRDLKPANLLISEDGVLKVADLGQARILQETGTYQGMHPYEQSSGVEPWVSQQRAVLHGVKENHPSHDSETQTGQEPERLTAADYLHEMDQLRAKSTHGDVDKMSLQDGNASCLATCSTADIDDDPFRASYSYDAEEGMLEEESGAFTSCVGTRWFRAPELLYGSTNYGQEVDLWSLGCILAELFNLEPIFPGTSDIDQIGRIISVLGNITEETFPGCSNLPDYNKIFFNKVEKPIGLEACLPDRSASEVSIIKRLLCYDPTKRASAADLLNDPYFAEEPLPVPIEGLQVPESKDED
How it was run: as §1

LOC_OS07G06570-cb004 = system: LOC_OS07G06570-cb004
How it was run: as §1

LOC_OS07G07230-cb001 = system: LOC_OS07G07230-cb001
How it was run: as §1
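Also: purified Escherichia coli-expressed rice kinase domain construct.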

Sequence of LOC_OS06G16330-cb003 (as listed by the source): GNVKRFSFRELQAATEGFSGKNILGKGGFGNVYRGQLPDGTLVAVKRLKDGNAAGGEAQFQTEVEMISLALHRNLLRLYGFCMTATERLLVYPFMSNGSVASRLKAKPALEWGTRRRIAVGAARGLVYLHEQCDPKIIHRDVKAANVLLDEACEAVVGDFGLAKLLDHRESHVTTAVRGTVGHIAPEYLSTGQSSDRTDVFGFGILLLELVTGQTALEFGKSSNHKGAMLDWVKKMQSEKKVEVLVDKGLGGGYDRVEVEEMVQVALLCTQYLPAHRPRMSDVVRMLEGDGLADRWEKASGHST

Structure (SMILES)	thermal shift delta Tm (LOC_OS02G45750-cb003) [°C]	thermal shift delta Tm (LOC_OS02G54510-cb004) [°C]	thermal shift delta Tm (LOC_OS03G04050-cb001) [°C]	thermal shift delta Tm (LOC_OS03G12390-cb001) [°C]	thermal shift delta Tm (LOC_OS03G27990-cb004) [°C]	thermal shift delta Tm (LOC_OS03G50450-cb001) [°C]	thermal shift delta Tm (LOC_OS03G50810-cb003) [°C]	thermal shift delta Tm (LOC_OS04G35114-cb001) [°C]	thermal shift delta Tm (LOC_OS04G38480-cb003) [°C]	thermal shift delta Tm (LOC_OS04G41100-cb001) [°C]	thermal shift delta Tm (LOC_OS04G57630-cb004) [°C]	thermal shift delta Tm (LOC_OS05G07850-cb002) [°C]	thermal shift delta Tm (LOC_OS05G16824-cb004) [°C]	thermal shift delta Tm (LOC_OS05G28520-cb001) [°C]	thermal shift delta Tm (LOC_OS05G30820-cb001) [°C]	thermal shift delta Tm (LOC_OS05G43570-cb004) [°C]	thermal shift delta Tm (LOC_OS06G16330-cb003) [°C]	thermal shift delta Tm (LOC_OS06G22820-cb001) [°C]	thermal shift delta Tm (LOC_OS07G06570-cb004) [°C]	thermal shift delta Tm (LOC_OS07G07230-cb001) [°C]
Cc1nc(N)sc1-c1ccnc(Nc2ccc(N3CCOCC3)cc2)n1	3.37	1.11	0.62	3.79	1.2	1.67	2.84	5.04	2.31	1.72	2.53	13.4	8.12	0.36	0.56	0.98	6.87	0.66	0.8	0.42
C=CC(=O)Nc1ccc2ncnc(Nc3ccc(OCc4cccc(F)c4)c(Cl)c3)c2c1	2.15	0.29	1.39	2.82	1.09	1.56	1.76	1.62	4.58	1.61	2.39	1.81	3.11	1.71	0.87	2.77	1.04	2.98	1.79	-0.18
COCCNCc1ccc(-c2cc3nccc(Oc4ccc(NC(=O)C5(C(=O)Nc6ccc(F)cc6)CC5)cc4F)c3s2)nc1 [Sitravatinib (MGCD516)]	6.42	1.08	0.75	0.75	1.06	0.57	3.13	6.52	3.71	3.13	7.89	14.5	10.7	7.64	0.29	0.73	9.07	0.6	0.67	-0.46
CC(C)=CC[C@@H](O)C1=CC(=O)c2c(O)ccc(O)c2C1=O [Shikonin]	0	-0.56	0.62	-4.26	-2.32	-1.22	0	3.21	-2.82	-0.35	-1.93	-1.47	-0.18	1.58	0.18	0.09	-1.68	-0.26	7.3	0.21
COc1cc2c(Oc3ccc4[nH]c(C)cc4c3F)ncnc2cc1OCCCN1CCCC1 [Cediranib (AZD2171)]	1.17	-0.01	0.25	1.5	0.44	-0.12	2.04	5.53	0.23	0.71	0.99	1.23	1.08	-0.22	0.46	0.17	-0.02	0.55	0.63	0.34
C=C(C)[C@@H]1CC[C@]2(C)CC[C@]3(C)[C@H](CC[C@@H]4[C@@]5(C)CC[C@H](O)C(C)(C)[C@@H]5CC[C@]43C)[C@@H]12 [Lupeol]	1.07	0.49	0.67	0.01	0.18	0.36	0.4	1.24	3.02	0.47	0.77	0.82	1.84	0.13	0.38	0.49	-2.09	0.12	1.26	0.62
CC[C@@H](N)CNc1ccnc(-c2cc(-c3cnn(C)c3)ccc2O)n1	2.91	-0.17	0.27	0.67	0.75	0.74	1.49	6.46	1.41	2.6	1.21	8.12	8.38	-0.2	0.07	0.12	4.5	0.55	0.8	0.48
COc1cc(N2CCC(N(C)C)CC2)ccc1Nc1ncc(Cl)c(Nc2ccccc2P(C)(C)=O)n1	2.58	0.23	0.53	10.9	2.49	0.35	5.58	4.67	3.65	0.61	2.89	15	6.56	0.2	1.4	0.32	8.95	0.49	1.14	0.35
CCCS(=O)(=O)Nc1ccc(F)c(C(=O)c2c[nH]c3ncc(-c4ccc(Cl)cc4)cc23)c1F [Vemurafenib (PLX4032, RG7204)]	9.27	1.86	0.64	4.44	0.69	1.54	2.6	4.48	4.49	0.68	0.61	10.3	-0.4	1.63	0.58	1.69	8.05	1.99	2.33	0.34
C[C@H](NC(=O)c1c(N)nn2cccnc12)c1cc2cccc(C#Cc3cnn(C)c3)c2c(=O)n1-c1ccccc1	1.18	0.33	0.47	-0.11	0.46	0.63	0.32	0.21	1.13	0.04	-0.07	0.09	2.93	0.27	0.07	0.11	-0.63	0.3	1.69	0.62
COc1cccc(-c2cc(=O)c3ccccc3o2)c1N	-0.15	0.15	0.23	0.21	0.01	0.16	0.04	0.26	-0.06	0.2	-0.72	0.19	-2.84	0.24	0.41	0.15	-0.2	0.44	0.29	0.35
O=C(c1ccc(/C=C/c2n[nH]c3ccccc23)cc1)N1CCNCC1	14	0.61	0.27	6.79	6	4.25	4.42	8.77	2.61	0.96	3.95	9.5	10.5	2.59	1.8	0.66	7.34	0.53	1.15	0.03
Cc1ncc(-c2ccnc(Nc3ccc(S(C)(=O)=O)cc3)n2)n1C(C)C	4.52	0.65	0.19	3.93	0.85	0.58	1.7	1.83	2.87	4.97	1.43	11.2	6.1	0.35	1.14	0.74	5.53	1.02	0.69	0.17
